Assay results as given in PubChem BioAssay (NCI).
Values joined by “and” are separate entries in the source; they are usually repeats but may differ in a detail not shown here. Identical values can stand only once. Compounds without any hit were thinned out: in the full panel of roughly 83,000, 20% have a hit.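 A percent growth of 40 corresponds to 60% growth inhibition; 0 means no net growth; -100 means all cells died. Active threshold: below 10.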 Unmarked numbers belong to inactive results. Active and inactive are the calls of the source.

How the values were obtained:
Test in all cases: NCI-60 one-dose screen, 48 h (100 = growth as untreated, 0 = no growth, -100 = all killed)
Conditions in all cases: 10 µM unless noted
HCT-15 colon = test system: HCT-15 colon
HT29 colon = test system: HT29 colon
SNB-75 CNS = test system: SNB-75 CNS
SNB-19 CNS = test system: SNB-19 CNS
U251 CNS = test system: U251 CNS
PC-3 prostate = test system: PC-3 prostate
SK-MEL-5 melanoma = test system: SK-MEL-5 melanoma
UACC-62 melanoma = test system: UACC-62 melanoma
LOX IMVI melanoma = test system: LOX IMVI melanoma
SK-MEL-28 melanoma = test system: SK-MEL-28 melanoma
SK-MEL-2 melanoma = test system: SK-MEL-2 melanoma
EKVX NSCLC = test system: EKVX NSCLC
SN12C renal = test system: SN12C renal
UO-31 renal = test system: UO-31 renal
TK-10 renal = test system: TK-10 renal
ACHN renal = test system: ACHN renal
CAKI-1 renal = test system: CAKI-1 renal
A498 renal = test system: A498 renal
CCRF-CEM leukemia = test system: CCRF-CEM leukemia
MOLT-4 leukemia = test system: MOLT-4 leukemia

Compound	growth (HCT-15 colon)	growth (HT29 colon)	growth (SNB-75 CNS)	growth (SNB-19 CNS)	growth (U251 CNS)	growth (PC-3 prostate)	growth (SK-MEL-5 melanoma)	growth (UACC-62 melanoma)	growth (LOX IMVI melanoma)	growth (SK-MEL-28 melanoma)	growth (SK-MEL-2 melanoma)	growth (EKVX NSCLC)	growth (SN12C renal)	growth (UO-31 renal)	growth (TK-10 renal)	growth (ACHN renal)	growth (CAKI-1 renal)	growth (A498 renal)	growth (CCRF-CEM leukemia)	growth (MOLT-4 leukemia)
O=C(Nc1ccc(-c2ccc3c(c2)NC(=O)/C3=C\c2ccc[nH]2)cc1)Nc1cccc(Cl)c1	-32.5% (active)	-61.5% (active)	16.6%	19.8%	-52.4% (active)	13.5%	-45.7% (active)	-36.3% (active)	-88.4% (active)	-4.21% (active)	-52.8% (active)	-19.6% (active)	40.7%	10.5%	-12.1% (active)	-19.6% (active)	-14.9% (active)	21.6%	13.7%	5.1% (active)
COc1ccc2oc(=O)c(-c3csc(N/N=C(\C)c4cc(OC)c(OC)c(OC)c4)n3)cc2c1	86.8%	113%	154%	86.6%	92.3%	67.6%	69.6%	93.1%	86.6%	102%	99.7%	94.7%	80.5%	90.8%	94.2%	78.7%	97.8%	145%	81.3%	81%
Clc1ccc(Nc2nnc(-c3c[nH]c4ccccc34)o2)cc1	40.4%	88.6%	59.5%	85.5%	76.4%	60.7%	87.6%	65.4%	58.1%	91.1%	95.8%	55.3%	53.6%	49.7%	121%	74.4%	50.8%	120%	10.9%	9.41% (active)
N#CCc1nnc(NC(=O)c2ccc(-n3c(=O)[nH]c4ccccc4c3=O)cc2)s1	97.1%	116%	86.8%	94.6%	106%	105%	102%	86.8%	90.5%	103%	97.7%	94.8%	95.4%	66.7%	104%	92.1%	86.3%	96.2%	101%	103%
NC1(c2ccc(-c3ccc4ncnc(NCc5ccccc5)c4c3)cn2)COC1	109% and 102%	122% and 108%	115% and 103%	100% and 98.8%	112% and 108%	94.4% and 105%	101% and 107%	104% and 94%	99% and 102%	104% and 107%	112% and 113%	111% and 100%	105% and 101%	99.8% and 85.4%	108%	102% and 109%	94.8% and 103%	118% and 134%	106% and 102%	112% and 101%
CN1C(=O)/C(=C\C(=O)c2cc3ccccc3oc2=O)c2ccccc21	39.7%	93.4%	96.8%	78.9%	42.6%	84.5%	92.1%	42.6%	58.9%	60.8%	65.1%	63.6%	66.3%	53.6%	98%	25.3%	65.2%	160%	43.4%	50.4%
O=C(N/N=C/c1occc1Br)c1[nH]c2ccc(Br)cc2c1-c1ccccc1	-78% (active)	-68.7% (active)	-78.2% (active)	-97.1% (active)	-82.6% (active)	-51.3% (active)	-97.6% (active)	-95% (active)	-100% (active)	-96.5% (active)	-88.8% (active)	-94.1% (active)	-83.8% (active)	-87.1% (active)	-76.5% (active)	-100% (active)	-91.5% (active)	-89.6% (active)	4.68% (active)	-15.2% (active)
COc1ccc(NC(=O)NN2C(=O)c3ccccc3N(C)C2c2ccc(OC)cc2)cc1 (stereo not given)	103%	109%	91%	94%	105%	89.2%	92.6%	78.1%	98.1%	102%	95.3%	100%	103%	75.3%	97.2%	106%	92.7%	108%	98.7%	96.4%
Cc1nn(-c2ccccc2)c2nc(C)n(CC(=O)N/N=C/c3ccccc3O)c(=O)c12	26.7%	41.2%	76.1%	36.5%	28.7%	46.8%	-2.79% (active)	3.15% (active)	4.1% (active)	37.9%	38.1%	13%	30%	13.2%	32.8%	14.6%	22.6%	97%	25.7%	22.8%
O=C(OCCOCCO)N(c1cccc(Br)c1)c1nc(SCCN2CCOCC2)nc2c1cnn2CC(Cl)c1ccc(Br)cc1 (stereo not given)	-38.8% (active)	0.205% (active)	47.7%	-69% (active)	14.9%	12.1%	34.2%	-58.9% (active)	-92.8% (active)	-43.5% (active)	-60.3% (active)	26.6%	20.3%	-3.09% (active)	40.5%	2.9% (active)	27.8%	45.5%	-18.4% (active)	-24.3% (active)
O=C(CSc1nc2ccccc2c(=O)[nH]1)Nc1ccccc1C(=O)O	86.6%	124%	139%	95.7%	101%	110%	94.9%	84.8%	84.8%	93.7%	116%	92.3%	98.9%	71.8%	116%	89.3%	89.9%	216%	90.5%	97%
CN(C)C(=O)c1cc(-c2ccc3ncnc(N4CCc5cc(F)c(Cl)cc54)c3c2)cnc1N	-70.8% (active)	-68.6% (active)	-28.8% (active)	-19.8% (active)	-55.7% (active)	0.623% (active)	-98.9% (active)	-83.7% (active)	-69.3% (active)	0.025% (active)	-86% (active)	-84.3% (active)	-9.32% (active)	-10.3% (active)	-69.4% (active)	2.02% (active)	-76.5% (active)	-84.2% (active)	-20.5% (active)	-38.3% (active)
O=C(Cn1c(-c2ccccc2)nc2ccccc21)N=Nc1c(O)[nH]c2ccc(Br)cc12	1.07% (active)	-33.1% (active)	-62.4% (active)	-35.5% (active)	-12.6% (active)	9.01% (active)	-50.2% (active)	-39.7% (active)	-24.7% (active)	-65.4% (active)	-8.9% (active)	-23.3% (active)	1.91% (active)	-47.5% (active)	-17.5% (active)	-80% (active)	-8.86% (active)	-38.1% (active)	32.5%	20.8%
